Shown are actives, neighbours in structure and some others; about 19% of the full set was active somewhere.
Pf growth 96h: inhibits malaria parasite growth, 96 h; P. falciparum luciferase reporter growth, 96 h; Potency, µM (series often up to 28.7 µM), for the others: at the highest dose activity change, negative = inhibition, most hits filed as inhibitors; actives 6.9% (n = 320,000); also: potency is read from the fitted curve at half-maximal effect; % is scaled to controls: 0 for no effect and ±100 for the full control effect
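96 h incubation, 37 C, 5% CO2, of luciferase-reporter P. falciparum-infected RBCs (2% hematocrit, 0.05% parasitemia final) with test compounds; endpoint luminescence.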
LASV entry inh: blocks Lassa virus binding to or entry into cells. Lassa virus pseudotype entry inhibition, cell reporter. Potency, µM (doses to about 37.9 µM), without a hit: top-dose activity change, negative = inhibition, actives largely listed as inhibitors. actives 1.2% (n = 300,000). AID 540256; calls by dose curve; tested in HEK293 cells; also: potency is read from the fitted curve at half-maximal effect; % is scaled to controls: 0 for no effect and ±100 for the full control effect; nearly all actives have a fitted effect of over 50% in size
Shiga inhibitor: blocks Shiga toxin action in Vero cells | Vero cells, Shiga toxin protein synthesis inhibition reporter | inhibition, % at 38.7 µM | actives 9.2% (n = 290,000); in the data active = inhibition mostly above about 28%, no sharp cut-off; inactive = mostly below about 43%; also: 0% is about no effect
Pf growth 48h: inhibits P. falciparum growth in the first generation, 48 h. P. falciparum luciferase growth in erythrocytes, 48 h. Potency, µM (series often up to 28.7 µM), for the others: top-dose activity change, negative = inhibition, hits mostly inhibitors. actives 5.9% (n = 310,000); also: potency is read from the fitted curve at half-maximal effect; % is scaled to controls: 0 for no effect and ±100 for the full control effect
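Growth was read as firefly luciferase luminescence after a 48 h, 37 C, 5% CO2 exposure of compounds to reporter-bearing P. falciparum cultures (0.1% parasitemia, 2% hematocrit final) in Albumax-supplemented RPMI 1640.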
Cycloheximide cs: counter-screen for Shiga toxin inhibitors: cycloheximide protein synthesis inhibition; cell reporter, cycloheximide protein synthesis inhibition counterscreen; max response, %; actives 12% (n = 300,000); in the data active = max response mostly above about 13%, no sharp cut-off; inactive = mostly below about 14%; also: read at 38.3 µM for the half of the compounds with a filed dose; 0% is about no effect
MARV entry inh: blocks Marburg virus binding to or entry into cells. actives 1.8% (n = 300,000). Marburg virus pseudotyped entry inhibition, cell reporter. Potency, µM (top dose mostly 37.8 µM), for inactives: top-dose activity change, negative = inhibition, most hits filed as inhibitors; calls by dose curve; tested in HEK293 cells; also: potency is read from the fitted curve at half-maximal effect; % is scaled to controls: 0 for no effect and ±100 for the full control effect
* hit, by the source's call; i = inactive; ? = inconclusive; / = not tested or not shown; [ ] = dose if it differs, or a comment. Unless noted, calls follow the shape of the dose curve; as a rule, active = well fitted inhibition curve with a large enough effect; inconclusive = small, poorly fitted or top-dose-only effect, or another doubt; inactive = no such curve, though single readings can be large or run the other way.

SMILES | Pf growth 96h | LASV entry inh | Shiga inhibitor | Pf growth 48h | Cycloheximide cs | MARV entry inh
CC(=O)Nc1ccccc1C(F)(F)F | 5.6% | 4.7% | -6.9 | ? | -1.7 | -0.1%[46.1 µM]
Fc1ccc(-n2ncc3c(SCc4cccnc4)ncnc32)cc1 | 28.9% | ? | 23.4 | -21.8% | 20.3* | ?
Cn1cc(S(=O)(=O)N2CCCC2)cc1C(=O)NCCc1ccccc1 | 2.62µM* | / | 17.5 | -12.7% | 11.5* | /
Cc1onc(-c2ccccc2)c1CNC(=O)Nc1cccc(Cl)c1 | 9.28µM* | ? | -5.2 | -155.4% | -1.0 | ?
C/C=C/C(=O)N1CC2(CC(c3cccc(NC(=O)COc4ccc(Cl)cc4)c3)=NO2)C[C@@H]1C(N)=O (stereo partly specified) | 5.22µM* | / | 13.9 | 13.1µM* | 4.0 | /
COc1ccccc1NCc1cc(=O)oc2c(C)c(O)ccc12 | 1.85µM* | 4.7%[46.1 µM] | 28.4 | 1.65µM* | -5.7 | ?
COc1cc(/C=N/NC(=O)c2ccc3c(c2)OCCO3)cc(Cl)c1O | ? | / | 17.2 | 26.9% | 23.0* | /
COc1ccc(C(=O)/C=C/c2ccc(OC)c(CN3CCOCC3)c2)cc1 | 24.7% | ? | -5.2 | -0.6% | 12.1 | ?
O=[N+]([O-])c1ccc(C(O)C[n+]2ccccc2)cc1 (stereo unspecified) | 7.38µM* | / | / | -18.3% | -0.8 | /
COc1ccc(CCNC(=O)Cn2nnc(C(=O)Nc3cccc(C)c3C)c2N)cc1OC | 1.85µM* | -20.3%[46.1 µM] | -1.3 | -5.3% | 9.3 | 20.0%[46.1 µM]
COc1cccc(N2CCN(C(=O)c3ccc(CS(=O)Cc4ccccc4Cl)o3)CC2)c1 (stereo unspecified) | ? | ? | 11.4 | -20.3% | -5.4 | -4.6%[46.1 µM]
Cc1ccc2nc(SCC(=O)Nc3ccc(C)c([N+](=O)[O-])c3)[nH]c2c1 | ? | -2.6% | -0.9 | 15.1% | -7.0 | 3.7%
CCc1c(C)sc(NC(=O)C2CC(c3c(F)cccc3Cl)=NO2)c1C#N (stereo unspecified) | ? | / | 10.6 | 1.3% | 9.3 | /
CC(C)n1nc(C(=O)OCC(=O)N(C)C2CCS(=O)(=O)C2)c2ccccc2c1=O (stereo unspecified) | 29.6% | -1.4% | -1.6 | -4.1% | -6.3 | 5.9%
CN1C(=O)N(C)C2(c3ccccc3)Nn3c(s/c(=C/c4ccco4)c3=O)=NC12c1ccccc1 (stereo unspecified) | 127.8% | -22.1% | -16.3 | 11.7µM* | 4.8 | ?
O=c1c2ccccc2nc(/C=C/c2c[nH]c3ccccc23)n1CCO | 19.6% | ? | 64.6* | ? | 37.8* | -6.5%[46.1 µM]
N/C(Cc1ccc(Cl)c(Cl)c1)=N\OC(=O)c1cccs1 | ? | -23.1% | -4.8 | ? | 2.4 | -6.0%
COc1ccc(S(N)(=O)=O)cc1C(=O)NCCCN1CCN(c2ccc(C)cc2)CC1 | ? | 3.4% | -6.8 | ? | -1.3 | -0.9%
CCC(=O)c1ccc2c(c1)OCCO2 | 15.8% | / | 33.0 | 19.2% | 13.5* | /
COc1ccc(CCNc2nc(-c3ccncc3)cs2)cc1OC | ? | / | 14.9 | -16.1% | 8.3 | /
CCCc1nc2ccccc2c(=O)n1CCc1ccccc1 | ? | 2.51µM* | / | 33.1% | -1.7 | ?
Fc1cccc(-c2nc(-c3ccncc3)no2)c1 | / | 18.5%[46.1 µM] | / | / | / | /
CCOC(=O)c1cccc(NC(=O)C2CCCN(S(=O)(=O)c3c(C)n[nH]c3C)C2)c1 (stereo unspecified) | ? | 18.1% | 5.8 | 7.4% | 0.9 | -1.6%[46.1 µM]
COc1cc(C(=O)NC(=S)NNC(=O)[C@H]2C[C@@H]2c2ccccc2)cc(OC)c1OC | 0.2% | ? | -6.9 | 92.0% | 6.8 | ?
C=CCN(CC=C)C(=O)c1ccc(OC2CCN(S(=O)(=O)N(C)C)CC2)cc1 | i | ? | 87.2* | -19.4% | 53.4* | 0.4%[46.1 µM]
SMILES | Pf growth 96h | LASV entry inh | Shiga inhibitor | Pf growth 48h | Cycloheximide cs | MARV entry inh
O=S(=O)(Nc1ccccc1N1CCOCC1)c1ccc(F)c(Cl)c1 | -7.8% | 13.1%[46.1 µM] | -9.7 | -4.7% | -1.0 | ?
CCOC(=O)c1c(NC(=O)c2nn(CC)cc2Br)c(C#N)nn1-c1ccccc1 | -24.9% | -27.3%[14.3 µM] | -4.8 | 13.1µM* | 4.2 | ?
Cc1cccc(NC(=O)CCC(=O)N/N=C/c2ccc(O)cc2O)c1 | ? | ? | 2.1 | ? | -1.4 | ?
COc1ccc2ccccc2c1CN1CCN(C(=O)c2ccco2)CC1 | 11.0% | ? | -11.3 | 6.57µM* | -3.5 | ?
C[C@]12C=CC(=O)C=C1CC[C@@H]1C2=CC[C@]2(C)[C@@H](C(=O)CN3CCN(c4cc(N5CCCC5)nc(N5CCCC5)n4)CC3)CC[C@@H]12 | / | -25.0% | / | / | / | 5.62µM*
Cc1ccc(N/N=C(\C#N)C(=O)c2ccsc2)cc1 | 90.2% | / | 54.7 | ? | 21.0* | /
Cc1ccc(C2NC(=O)c3ccccc3O2)cc1 (stereo unspecified) | ? | / | 13.3 | 0.6% | -2.1 | /
CC(C)CN1CCC(=O)N(C(CSc2ccc(Br)cc2)c2ccccc2)CC1 (stereo unspecified) | / | / | 24.8 | / | 32.3 | /
CC(C)C[C@H](NC(=O)OC(C)(C)C)C(=O)N[C@@H](CO)[C@H](O)[C@@H]1C[C@@H]1C(=O)NC1CCCCC1 | ? | / | -4.2 | 2.4% | -2.3 | /
CC(C)n1ncc2c(C(=O)O)cc(C3CC3)nc21 | 19.5% | / | -12.0 | -2.3% | -2.5 | /
CCN(CC(=O)NCc1cccs1)S(=O)(=O)c1ccc([N+](=O)[O-])cc1 | 3.6% | / | 3.7 | -19.8% | 0.2 | /
COc1cccc2c1c(NC(=O)Nc1ccc(F)cc1F)nn2C | -9.2% | 2.0%[46.1 µM] | 8.9 | 3.6% | 3.7 | ?
Cc1c(C(C)NC(=O)c2ccc3nc(Cc4ccccc4F)oc3c2)cnn1C (stereo unspecified) | ? | / | 35.6* | 13.3% | 33.6* | /
COC(=O)c1[nH]c2cc(C)ccc2c1NC(=O)CN1CCOCC1 | -6.0% | 24.6%[46.1 µM] | -4.4 | 10.7% | -0.6 | ?
Cc1ccccc1/C=N\NC(=O)c1csnn1 | -4.1% | 23.5% | 111.8* | 63.5% | 59.8* | ?
COc1cc(NC(=O)c2cc3ccccc3o2)ccc1NC(=O)c1ccco1 | 15.6% | 5.9% | -2.4 | 1.6% | -4.9 | 7.9%[46.1 µM]
COC(=O)CCCC1=CC2=CC(=O)C(C)(OC(=O)c3cccs3)C(=O)C2=CN1CCc1c[nH]c2ccccc12 (stereo unspecified) | 10.4µM* | / | 0.6 | 8.28µM* | -2.3 | -7.7%[14.2 µM]
Cc1ccc(S(=O)(=O)CCc2nc3ccccc3s2)cc1 | ? | -1.7% | 20.4 | 33.9% | 5.1 | 21.0%
CCCCN1C(=O)c2ccc(C(=O)NC3=NCCS3)cc2C1=O | / | 7.9% | 33.5 | -6.2% | 20.2* | 29.5%[46.1 µM]
Cc1ccc(NC(=O)C2CCCN(S(=O)(=O)c3cccnc3)C2)cc1C (stereo unspecified) | ? | / | 9.2 | -24.9% | 4.9 | /
CCCN(CCC)C(=O)CSc1nc2n[nH]c(C)c2c(=N)n1-c1ccc(OCC)cc1 | 3.1% | 11.2µM* | 14.5 | ? | 11.0 | ?
O=C(CN1CCOCC1)NNc1c2ccccc2nc2ccccc12 | ? | -17.8%[46.1 µM] | 46.6 | ? | 15.7 | -21.5%[46.1 µM]
CCc1ccc(-c2cc3c(=O)n(CC(=O)NCCCN4CCN(C)CC4)ncn3n2)cc1 | 140.5% | ? | 35.8* | ? | 23.5* | ?
COc1cc(/C=N/NC(=O)CNC(=O)c2ccc3c(c2)OCCO3)ccc1O | 2.8% | 13.3% | 16.5 | ? | 11.0 | 28.1%

Source: PubChem BioAssay
